From PubChem BioAssay
The list is not random: actives were taken first. Their share in the collection is about 3.4%.
ssDAF12 agonist = activators of S. stercoralis DAF-12 nuclear receptor; HEK293 ssDAF-12/GRIP1 lit1-tk-luc reporter, luminescence; % of 3 µM dafachronic acid response; activation, % at 6.8 µM; 370,000 compounds, 1% hits; AID 652126;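 active means activation above the mean over all tested compounds plus 3 SD, cut at about 0.9% in these data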
NF-kB neuron act = NF-kB expression increase, human neuronal cells; NF-kB reporter expression; active compounds read high; fold change at 12.5 µM; 190,000 compounds, 1.6% hits; AID 1239; in the data active means fold change above about 3.3
APP 5'UTR act = APP 5'UTR luciferase reporter activation. 190,000 compounds, 1% hits. AID 1276. SH-SY5Y APP 5'UTR luciferase reporter, luminescence; zero percent = DMSO vehicle wells. activation, % at 2 µM;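 active means activation above a set limit, based on mean plus 3 SD of controls, cut at about 140% in these data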
hgDAF12 agonist = hgDAF-12 agonism, primary luciferase screen; HEK293 GAL4-hgDAF12 UAS-luciferase reporter, agonist luminescence; normalized to butyrate control; activation, % at 6.8 µM; 370,000 compounds, 1.8% hits; AID 687014;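 active means activation above a cutoff set at the mean of all screened compounds plus 3 SD, cut at about 10% in these data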
hcDAF12 agonist = H. contortus DAF-12 activation, primary screen; HEK293 hcDAF-12 lit1-tk-luc reporter, luminescence; 0% DMSO, 100% Δ7-dafachronic acid; activation, % at 6.8 µM; 370,000 compounds, 1.4% hits;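 active means activation above the mean of all tested compounds plus 3 SD, cut at about 5.5% in these data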
Of the large screens only hits and unclear results are named; the others gave an inactive call.

Cc1ccc2nc(-c3ccc(Cl)cc3)c(Cc3ccccc3C(F)(F)F)n2c1	hgDAF12 agonist 12 (no result: NF-kB neuron act, APP 5'UTR act)
COc1cccc(-c2csc(NC(=O)C3CC3)n2)c1	hgDAF12 agonist 12
COc1ccc(/C=N/NC(=O)c2ccccc2O)cc1CN1CCOCC1	hcDAF12 agonist 6.0 (no result: NF-kB neuron act, APP 5'UTR act)
CCOc1ccccc1NC(=O)c1cc2ccccc2oc1=O	none (no result: NF-kB neuron act, APP 5'UTR act)
CCOc1cc(CCNC(=O)c2cc3ccsc3n2C)ccc1OC	none (no result: NF-kB neuron act, APP 5'UTR act)
O=C1SC(c2ccccc2)=C/C1=C\N1CCCCC1	hcDAF12 agonist 6.1
O=C(NCc1ccncc1)C(=O)Nc1nc2ccccc2s1	none
O=C(c1ccc(F)cc1)n1ccc2ccc(-c3ccc4ccn(Cc5ccccc5)c4c3)cc21	none (no result: NF-kB neuron act, APP 5'UTR act)
O=C(CC(Nc1ccc(Cl)cc1Cl)C(=O)O)c1ccccc1 (stereo not drawn)	none (no result: NF-kB neuron act, APP 5'UTR act)
O=C(/C=C/c1ccc(N2CCCCC2)c([N+](=O)[O-])c1)c1ccc(O)cc1	NF-kB neuron act 3.8
Cc1ccc(-n2c(Cc3cccs3)nnc2SCc2ccc(Br)cc2)cc1	none (no result: NF-kB neuron act, APP 5'UTR act)
Cc1c(-c2ccccc2)[nH]n2c(=O)c3c(nc12)CCCC3	hgDAF12 agonist 11
O=C(NC12CC3CC(CC(C3)C1)C2)c1ccc(-c2cccc(Cl)c2)o1	APP 5'UTR act 192
CCc1n[n+](CC(=O)c2ccccc2)c(N)s1	APP 5'UTR act 142
Cc1cc2ccccn2c1C(=O)c1ccc(Cl)cc1	none
CCCNC(=O)c1cc(-c2ccc3c(c2)OCO3)on1	hgDAF12 agonist 11 (no result: NF-kB neuron act, APP 5'UTR act)
O=C(C(=O)N1CCOCC1)c1cn(CC(=O)N2CCc3ccccc3C2)c2ccccc12	none
O=C(N[C@H](C(=O)N1CCC[C@H]1C(=O)NCc1ccccc1)c1ccccc1)c1ccccc1	none (no result: NF-kB neuron act, APP 5'UTR act)
O=C(CSc1nnc(-c2ccncc2)o1)Nc1cc(F)ccc1F	hgDAF12 agonist 13 (no result: NF-kB neuron act, APP 5'UTR act)
O=C(NCc1ccccc1)C(c1ccncc1)n1c(=O)c(-c2cc3ccccc3[nH]2)nc2ccccc21 (stereo not drawn)	ssDAF12 agonist 2.7, hcDAF12 agonist 5.7 (no result: NF-kB neuron act, APP 5'UTR act)
Cn1c(CNc2ccccc2F)nc2ccccc21	hgDAF12 agonist 11 (no result: NF-kB neuron act, APP 5'UTR act)
Cc1ccc(NC(=O)c2ccc([N+](=O)[O-])cc2Cl)nc1	hgDAF12 agonist 11
C#CCSc1nnc(-c2ccc(C)cc2)o1	NF-kB neuron act 3.7, hgDAF12 agonist 11
COC(=O)[C@@]12CCCCC3=C1N(CCC3)C(=O)[C@H]2CC(=O)N1CCCCC1	none (no result: NF-kB neuron act, APP 5'UTR act)
O=C1CCCc2nc(N3CCc4ccccc43)ncc21	NF-kB neuron act 8
Cc1ccc(S(=O)(=O)/C(C#N)=C/c2c[nH]c3ccccc23)cc1	none
COc1cc(C2NC(=S)NC(C)=C2C(=O)Nc2ccc(C)cc2)ccc1O (stereo not drawn)	hgDAF12 agonist 11
COc1ccc(CC(=O)NC2CCCCN(Cc3ccc(Cl)cc3)C2=O)cc1OC (stereo not drawn)	none (no result: NF-kB neuron act, APP 5'UTR act)
COc1ccc(CN2C/C(=C/C3=CCCCC3)N(C(=O)OCc3ccccc3)C2=N)c(OC)c1	none (no result: NF-kB neuron act, APP 5'UTR act)
COc1ccccc1C(=O)Nc1cccc(SC)c1	none
Cc1ccc(CN2CCCCC(NC(=O)c3ccc(-c4ccccc4)cc3)C2=O)cc1 (stereo not drawn)	none (no result: NF-kB neuron act, APP 5'UTR act)
N/C(=N\OC(=O)c1ccc2c(c1)OCO2)c1ccc(Cl)cc1	NF-kB neuron act 5.9
COc1cccc(/C=C2\SC(=S)N(CCC(=O)NNC(=O)c3ccccc3OC)C2=O)c1	ssDAF12 agonist 1.0 (no result: NF-kB neuron act, APP 5'UTR act)
COc1ccc(-c2nnc(-c3ccc(N)cc3)o2)cc1	NF-kB neuron act 5.7, hgDAF12 agonist 11
Cc1ccc(NC(=O)N/C=C/c2ccco2)c(C)c1	NF-kB neuron act 5.2
O=C(Nc1nc2ccccc2s1)c1ccc(OCC2CCCO2)cc1 (stereo not drawn)	none
COC(=O)C[C@H]1CC[C@H]2[C@H](COc3ccc(NC(=O)c4cccs4)cc3C(=O)N2C)O1	none (no result: NF-kB neuron act, APP 5'UTR act)
O=C(c1cccs1)n1ccc2ccc(-c3ccc4ccn(Cc5ccccc5)c4c3)cc21	none (no result: NF-kB neuron act, APP 5'UTR act)
COc1cccc(CNC(=O)CCNC(=O)c2ccco2)c1	none (no result: NF-kB neuron act, APP 5'UTR act)
Cc1c(=O)n(OCc2ccccc2F)c2ccccc2[n+]1[O-]	NF-kB neuron act 5.19
COc1ccc(C)cc1NC(=O)c1cc2ccccc2o1	ssDAF12 agonist 1.6, hcDAF12 agonist 6.0
O=C(O)c1cc(-c2ccc(N3CCOCC3)cc2)nn1-c1ccccc1Cl	none
